# From PubChem BioAssay
# CYP2C9 inh – human CYP2C9 inhibition; CYP2C9 Supersomes, luciferin-H conversion, luminescence; hit rate 20% among 96,000; inhibition, % at 5 µM; P11712;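 active means blocking of liver enzyme CYP2C9 beyond about 50% at 5 µM, limit read from the data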
# CYP2C19 activ – cytochrome P450 2C19 (human) activation. P33261. recombinant CYP2C19, luciferin-H EGE luminescence; hits give high values; 0 = fully inhibited enzyme, 1 = untreated enzyme. activation factor at 5 µM. 96,000 tested, under 10 active. AID 1025;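 active means activation factor of at least 2 at 5 µM in the primary screen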;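 further: 0 = wells with 2.5 mM tranylcypromine and 1 = vehicle-only wells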
# Target sequence (P33261 whole entry, looked up): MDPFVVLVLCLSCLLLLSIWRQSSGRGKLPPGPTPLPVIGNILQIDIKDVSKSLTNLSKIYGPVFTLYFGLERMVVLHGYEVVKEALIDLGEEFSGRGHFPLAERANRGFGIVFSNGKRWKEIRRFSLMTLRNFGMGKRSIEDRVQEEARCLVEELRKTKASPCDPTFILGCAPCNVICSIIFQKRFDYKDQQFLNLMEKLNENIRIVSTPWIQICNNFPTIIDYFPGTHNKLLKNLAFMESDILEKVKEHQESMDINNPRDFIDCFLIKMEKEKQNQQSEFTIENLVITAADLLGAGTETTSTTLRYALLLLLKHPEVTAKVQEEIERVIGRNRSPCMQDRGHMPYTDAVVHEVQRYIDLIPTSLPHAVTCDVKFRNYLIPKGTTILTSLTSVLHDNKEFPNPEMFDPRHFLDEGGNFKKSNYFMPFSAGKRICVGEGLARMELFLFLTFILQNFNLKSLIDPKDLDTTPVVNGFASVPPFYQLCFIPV
# CYP2C9 act – increases human cytochrome P450 2C9 activity | AID 1024 | activation factor at 5 µM | hit rate 1.4% among 96,000 | recombinant CYP2C9, luciferin-H conversion, luminescence; hits give high values; factor 1 = untreated enzyme, 0 = blocked | P11712;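 active means activation factor of 2 or more for CYP2C9 at a 5 µM dose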;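 further: 0 = sulfaphenazole-blocked wells and 1 = vehicle-only wells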
# PostGolgi ctrl – yeast control strain growth, post-Golgi counter-screen | efflux-deficient yeast background strain, growth absorbance A615, 16 h | inhibition, % at 10 µM | hit rate 5% among 98,000
# CYP2C19 inh – human CYP2C19 inhibition; P33261; hit rate 21% among 96,000; CYP2C19 Supersomes, luciferin-H EGE luminescence, 30 min; inhibition, % at 5 µM; AID 778;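 active means CYP2C19 inhibition above a set limit at 5 µM in the primary screen, cut at about 50% in these data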;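 further: plate controls were negative control wells for no effect and 2.5 mM tranylcypromine positive control for full effect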
# PostGolgi yeast – growth inhibition of a yeast mutant, post-Golgi transport screen; inhibition, % at 10 µM; hit rate 0.9% among 98,000; AID 739; post-Golgi transport phenotypic cell assay;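 further: yeast cells grown in 1536-well plates; yeast grown about 18 h at 30C before absorbance read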
# An asterisk follows results filed as active; . = no result shown. In the library only some 32% were active in any assay of this set; here they are far more common. Unless noted, no stated cut-off is given here; in the data, active means inhibition above about 30%; inactive means the rest.
SMILES,CYP2C9 inh,CYP2C19 activ,CYP2C9 act,PostGolgi ctrl,CYP2C19 inh,PostGolgi yeast
COc1ccc(/C=N/NC(=O)c2ccc(COc3ccccc3Cl)o2)cc1,49.6,0.6,0.5,7.2,35.4,-13.3
CC1CCN(C(=O)CCCNC(=O)Cn2cnc3sc4c(c3c2=O)CCCC4)CC1,27.3,0.8,0.7,1.7,23.2,-8.3
COc1ccc(NC(=O)C2C(=O)NC3(C)CC2c2ccccc2O3)cc1 (stereo unspecified),18.8,0.9,0.8,8.5,12.6,10.6
S=C(N/N=C/c1ccccc1Cl)Nc1ccccc1,-42.6,1,1.4,7.3,1.0,6.0
COC(=O)C1=C(C)Nc2ncnn2C1c1ccc(OC(=O)c2ccccc2)cc1 (stereo unspecified),-22.3,0.6,1.2,-6.7,40.3,-9.3
COC(=O)/C(=C\Nc1ccccc1N)c1ncc(C(F)(F)F)cc1Cl,8.1,0.7,0.9,1.8,32.2,4.3
CCOc1ccccc1NC(=O)N1CCC(c2nc3ccccc3[nH]2)CC1,-47.4,0.4,1.5,-10.6,63.4*,-0.8
COc1ccc(CCNC(=O)c2ccc(NS(=O)(=O)c3c(C)noc3C)cc2)cc1OC,63.7*,0.9,0.4,-1.1,10.8,3.9
O=S(=O)(Nc1ccccc1F)c1ccc2nsnc2c1,37.9,0.4,0.6,13.2,63.4*,-1.6
O=C(Nc1cccc(F)c1)C1CC(=O)N(c2ccc(Br)cc2)C1 (stereo unspecified),62.6*,0.4,0.4,14.2,62.8*,-1.8
Cc1ccccc1-n1nc(C)c2cc(C(=O)N3CCN(S(=O)(=O)c4ccccc4)CC3)sc21,-9.1,1.1,1.1,.,-8.4,.
Cn1cc(-c2nnc(-c3ccccc3)o2)c2ccccc21,-142.9,1.1,2.4*,1.5,-6.3,0.0
COc1ccc(OC)c(NC(=O)CN2C(=O)C3(OCCCO3)c3ccccc32)c1,68.9*,0.9,0.3,-0.1,13.9,-3.7
COC(=O)Cc1ccc(NC(=S)NCCCO)cc1,13.2,0.9,0.9,1.4,8.8,12.3
CCOC(=O)C1=C(N)n2c(s/c(=C\c3cccnc3)c2=O)=C(C(=O)OCC)C1c1cccnc1 (stereo unspecified),69.6*,0.4,0.3,.,62.7*,.
COc1ccc(C(CNC(=O)CN2C(=O)NC3(CC(C)CC(C)(C)C3)C2=O)N2CCOCC2)cc1 (stereo unspecified),22.0,0.8,0.8,27.0,23.9,-18.8
Cc1nc(N)sc1N=Nc1ccc(Br)cc1,36.6,0.7,0.6,21.9,33.2,-1.3
Cc1ccc(-n2c(C)cc(C(=O)COC(=O)C3=NNC(=O)CC3)c2C)cc1,52.4*,0.4,0.5,17.4,61.5*,3.9
O=C(c1ccco1)N1CCN(C(c2cccs2)c2sc3ncnn3c2O)CC1 (stereo unspecified),43.5,0.5,0.6,1.5,52.0*,0.0
Cc1ccc(OCCSCc2nc3ccccc3[nH]2)cc1,62.7*,0.4,0.4,0.7,59.0*,-8.1
O=C(Cc1cn2ccsc2n1)Nc1ccccn1,-0.6,1.1,1,-2.1,-8.7,13.4
CCOc1cc(S(=O)(=O)NCc2ccccc2)ccc1F,-64.6,0.6,1.6,19.1,37.9,-8.6
Clc1ccc(/C=C/c2nc3ccccc3[nH]2)cc1,15.2,0.6,0.8,13.6,35.7,4.4
CC(C)(C)C(=O)O/N=C1/C(=O)N(c2ccccc2)c2ccccc21,15.3,0.9,0.8,39.7*,7.4,15.0
COc1ccc(N2CCN(c3oc(-c4ccco4)nc3C#N)CC2)cc1,10.3,0.9,0.9,-3.3,9.2,31.6*
SMILES,CYP2C9 inh,CYP2C19 activ,CYP2C9 act,PostGolgi ctrl,CYP2C19 inh,PostGolgi yeast
CCNS(=O)(=O)c1cc(OC)ccc1OC,89.6*,0.1,0.1,3.3,85.2*,4.2
O=C(Nc1ccc2nc(-c3ccc(Br)o3)[nH]c2c1)c1cccs1,66.7*,0.5,0.3,3.1,45.2,-5.4
Fc1ccc(C(c2nnnn2Cc2cccs2)N2CCN(C3CCCC3)CC2)cc1 (stereo unspecified),-10.8,0.2,1.1,12.8,79.8*,11.9
CCOc1cc(-c2noc(N)c2C(=O)OC)cc(OCC)c1OCC,17.9,1,0.8,7.0,2.6,0.6
COc1ccc2cc(-c3csc(-c4cccnc4)n3)ccc2c1,2.4,0.2,1,-1.2,75.4*,1.6
Cc1cc(Cl)c(S(=O)(=O)N2CCCCCC2)cc1OCC(N)=O,-86.6,0.9,1.9,17.3,12.0,-4.2
CCOCCN1CCN(c2c3c(nc4cc(-c5ccc(F)cc5)nn24)CCC3)CC1,50.5*,0.9,0.5,18.9,13.8,-1.8
CCOC(=O)CCCNC(=O)CN1C(=O)NC2(CCCCCC2)C1=O,-14.3,1.1,1.1,1.9,-13.1,-0.5
O=C(COc1ccccc1)n1nc(-c2ccc(Cl)cc2)nc1NCc1ccco1,55.1*,0.3,0.4,14.1,69.1*,-4.4
Cn1c(=O)oc2cc(S(=O)(=O)N3CCCC(C(=O)NCc4cccs4)C3)ccc21 (stereo unspecified),27.4,0.8,0.7,6.1,24.2,3.5
CCOC(=O)c1ccc(N2C(=O)CC(NC3CCN(C(=O)c4ccc(F)cc4)CC3)C2=O)cc1 (stereo unspecified),-2.8,1,1,3.4,1.2,4.8
O=C(CSc1ncccn1)n1c2c(c3ccccc31)CCCC2,-111.8,1,2.1*,50.7*,-2.9,-0.8
CCOC(=O)c1cnc2ccc(C)cc2c1Nc1ccc(N2CCOCC2)cc1,81.4*,0.2,0.2,15.9,77.5*,11.1
COc1ccc(-c2cc(C(=O)OCC(=O)N3CCCC3)c3ccccc3n2)cc1,77.8*,0.5,0.2,18.9,50.1*,5.6
O=C(CCCSc1nnnn1-c1cccc2ccccc12)c1ccc(F)cc1,-142.0,0.8,2.4*,32.4*,20.3,-5.0
CSc1nc(-c2ccccc2)nc(N2CCCC2)c1C(C)=O,24.8,0.9,0.8,39.1*,6.5,-6.8
CC1CCN(C(=O)CSc2nnc(CNC(=O)c3ccco3)o2)CC1,-9.7,1.1,1.1,10.1,-7.2,-3.8
O=C(c1ccc(NS(=O)(=O)c2ccccc2)cc1)N1CCCC1,92.8*,0.2,0.1,4.5,76.4*,10.6
N#CCCN(C(=O)CSc1ccc2c(c1)OCCO2)c1ccc(F)cc1,11.2,0.5,0.9,3.2,47.3,7.2
CCC(CC)C(=O)Nc1cccc(-c2nc3ccccc3o2)c1,65.6*,0.4,0.3,11.9,58.6*,-16.5
CCN(C1CCCCC1)S(=O)(=O)c1ccc(S(=O)(=O)N(CC(=O)Nc2ccccc2)C2CC2)cc1,68.3*,1.1,0.3,-7.8,-14.3,-1.5
